Assay outcomes (PubChem BioAssay)
In the library only some 13% were active in any assay of this set; here they are far more common.
USP8 inh: blocks human USP8 ubiquitin-rhodamine cleavage; 47,000 tested, 4.2% active; purified USP8, Ub-rhodamine cleavage fluorescence, 30 min; P40818; inhibition, % at 20 µM; AID 1645853
USP28 block: human USP28 deubiquitinase inhibition; Q96RU2; purified USP28, Ub-rhodamine cleavage fluorescence, 30 min; inhibition, % at 25 µM; 47,000 tested, 3% active; AID 1645857
USP17 inh: blocks human USP17 ubiquitin-rhodamine cleavage; 47,000 tested, 6.5% active; purified USP17, Ub-rhodamine cleavage fluorescence, 3 h; A8MUK1; inhibition, % at 50 µM
USP30 inh: human USP30 deubiquitinase inhibition; purified USP30, Ub-rhodamine cleavage fluorescence; inhibition, % at 25 µM; 47,000 tested, 5.3% active; Q70CQ3
Target sequence (Q70CQ3 whole entry, looked up): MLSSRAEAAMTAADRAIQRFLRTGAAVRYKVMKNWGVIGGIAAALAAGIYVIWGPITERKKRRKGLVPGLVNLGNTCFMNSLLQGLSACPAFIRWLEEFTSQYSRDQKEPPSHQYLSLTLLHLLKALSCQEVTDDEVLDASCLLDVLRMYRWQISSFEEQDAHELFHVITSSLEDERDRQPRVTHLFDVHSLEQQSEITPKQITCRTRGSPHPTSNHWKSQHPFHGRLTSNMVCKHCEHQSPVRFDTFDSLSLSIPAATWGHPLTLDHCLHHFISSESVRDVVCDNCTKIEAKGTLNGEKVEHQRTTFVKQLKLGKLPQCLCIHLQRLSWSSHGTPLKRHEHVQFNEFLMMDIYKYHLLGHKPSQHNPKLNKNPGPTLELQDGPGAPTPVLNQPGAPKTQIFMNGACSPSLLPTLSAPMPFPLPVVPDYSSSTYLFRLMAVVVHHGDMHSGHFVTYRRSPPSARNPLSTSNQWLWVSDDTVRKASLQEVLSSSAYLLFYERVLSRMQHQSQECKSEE
Numbers without * were called inactive; x = not tested or not shown. Rule as the data show it: active = inhibition above about 30%; inactive = the rest.

SMILES | USP8 inh | USP28 block | USP17 inh | USP30 inh
CCc1cccc(C)c1NC(=O)Cn1c(C(C)NC(=O)c2ccc(C)cc2)nc2ccccc21 (stereo unspecified) | 75.1* | 40.3* | 61.0* | 53.8*
CCOc1ccc(-n2c(C)c3c(C)nn4cc(-c5ccccc5)cc4c3c2C)cc1 | 29.0 | 8.5 | 30.7* | 31.6*
Cc1c(O)c(O)c2c(c1O)COC2 | 1.9 | 0.9 | 39.1* | -108.0
Cc1ccccc1NC(=O)Cn1cc(-c2nc(C3CC3)no2)ccc1=O | -1.8 | -3.3 | 13.2 | 70.5*
Cc1c2oc3c(C)ccc(C(=O)N[C@@H]4C(=O)N[C@H](C(C)C)C(=O)N5CCC[C@H]5C(=O)N(C)CC(=O)N(C)[C@@H](C(C)C)C(=O)O[C@@H]4C)c3nc-2c(C(=O)N[C@@H]2C(=O)N[C@H](C(C)C)C(=O)N3CCC[C@H]3C(=O)N(C)CC(=O)N(C)[C@@H](C(C)C)C(=O)O[C@@H]2C)c(N)c1=O | -24.8 | -39.9 | 34.7* | -158.5
O=C(Nc1ccc2c(c1)OCO2)c1cc(-c2cccnc2)n(-c2ccccc2)n1 | 22.5 | 78.7* | 30.1* | 24.0
COc1ccc(NC(=O)Cn2c(CSc3ccc(C)cc3)nc3ccccc32)cc1 | -4.4 | 25.5 | 54.4* | -111.9
O=C(c1noc2ccc(S(=O)(=O)Nc3cccc(F)c3)cc12)N1CCOCC1 | -18.0 | -8.9 | -13.6 | -7.4
N#Cc1cn(CC(=O)N2CCCc3ccccc32)c2ccc(Br)cc12 | 13.8 | -2.8 | -18.7 | -39.5
c1ccc2c(c1)cnn1c(-c3ccncc3)nnc21 | 2.6 | -5.3 | 18.8 | -2.7
CCn1c(SCC(=O)N2CCc3ccccc32)nnc1-c1ccc(C)c(Cl)c1 | -1.7 | 8.3 | 32.6* | 20.8
CCC(=O)Oc1cn(-c2ccc(C(C)C)cc2)c2nc(CC)n3c4ccccc4nc3c12 | 46.7* | -6.7 | 4.0 | -23.9
COc1c(C(O)CC(C)C)ccc(Oc2c(O)cc(C)cc2C=O)c1C(=O)O (stereo unspecified) | 6.6 | 23.9 | 44.2* | 10.1
O=C1CN(C(=O)COc2ccc(F)cc2Cl)c2ccccc2N1 | -0.9 | -5.2 | -8.4 | -25.5
COc1cc(O)cc2c1C(=O)O[C@@H](C[C@H]1CCC[C@H](C)O1)C2 | -0.7 | 4.3 | -11.0 | 0.1
O=C(Cc1nnc(-c2cnccn2)o1)Nc1ccc(C(F)(F)F)cc1 | 55.1* | 14.6 | 15.5 | 4.4
Fc1cc(F)c2[nH]cc(-c3nnnn3-c3ccc4ccccc4c3)c2c1 | 55.4* | 45.5* | x | 71.0*
COc1cc(NC(=O)c2ccccc2)c(OC)cc1NC(=O)CCC(=O)N(c1ccccc1)c1ccccc1 | -0.9 | 18.2 | 62.5* | 58.3*
COc1ccc(NC(=O)CCC(=O)N(c2ccccc2)c2ccccc2)c(OC)c1 | 15.6 | 1.1 | 1.5 | 14.5
CC(C)(C)c1ccc(Nc2nc(-c3cccnc3)nc3ccccc23)cc1 | 18.9 | -18.9 | -13.0 | -68.3
CCOC(=O)N1C[C@@H](CO)[C@@H]2Oc3ccc(Cl)cc3[C@@H]21 | 0.3 | 13.8 | 8.9 | 26.2
Cn1c(N)c(C(=O)CN2CCN(c3cccc(Cl)c3)CC2)c(=O)n(C)c1=O | -6.5 | -4.8 | -12.2 | 1.4
CC(c1ccccc1)c1nc(-c2ccc(=O)[nH]c2)no1 (stereo unspecified) | 9.7 | 60.9* | -2.5 | 7.9
O=C(c1cccn1Cc1noc(-c2ccc(Cl)cc2)n1)N1CCOCC1 | 9.7 | 3.3 | 1.6 | 7.7
COc1cccc(C(=O)NC2CCN(c3ccccc3)C2=O)c1 (stereo unspecified) | 13.2 | 14.2 | 15.2 | 24.4
SMILES | USP8 inh | USP28 block | USP17 inh | USP30 inh
COc1ccccc1CNC(=O)c1noc2c1CCc1sccc1-2 | 4.9 | 28.9 | 26.1 | 30.1*
COc1ccc2ncc(S(=O)(=O)c3ccccc3)c(N3CCCCCC3)c2c1 | 7.3 | -0.1 | 10.3 | 8.9
CC(=O)N1CCN(Cc2nc(-c3ccc(N4CCCCC4)nc3)no2)CC1 | -0.6 | -7.4 | -3.2 | -8.6
Cc1sc(NC(=O)c2cnc3ccccc3n2)nc1-c1ccc(F)c(F)c1 | -28.9 | -7.1 | 0.6 | -4.1
CC(C)CCCCCCCCCCCC(=O)O | 7.9 | 13.6 | 43.0* | 46.9*
Cc1ccc(CNC(=O)c2ccc3nn(CC(=O)Nc4ccccc4F)c(=O)n3c2)cc1 | 67.3* | -14.5 | 6.2 | -55.9
Cc1noc(C)c1CCC(=O)N1CCC(c2onc3c2CC(C)CC3)CC1 (stereo unspecified) | -3.2 | -4.0 | -7.6 | 0.1
N#Cc1ccc(NC(=O)Nc2ccc(OCc3ccccc3)cc2)cc1 | 22.4 | 10.2 | 34.5* | 17.3
